Assay outcomes: PubChem, National Center for Advancing Translational Sciences (NCATS)
In the library only some 2.7% were active in any assay of this set; here they are far more common.
GLP1R ag – GLP-1 receptor (human) agonism; HEK293 GLP-1R CRE-luciferase, luminescence, 4-6 h; cells express a hypersensitive GLP-1R form; hit rate 0.007% among 380,000; Potency, µM (series often up to 45.6 µM), actives largely listed as activators
Target sequence (P43220 whole entry, looked up): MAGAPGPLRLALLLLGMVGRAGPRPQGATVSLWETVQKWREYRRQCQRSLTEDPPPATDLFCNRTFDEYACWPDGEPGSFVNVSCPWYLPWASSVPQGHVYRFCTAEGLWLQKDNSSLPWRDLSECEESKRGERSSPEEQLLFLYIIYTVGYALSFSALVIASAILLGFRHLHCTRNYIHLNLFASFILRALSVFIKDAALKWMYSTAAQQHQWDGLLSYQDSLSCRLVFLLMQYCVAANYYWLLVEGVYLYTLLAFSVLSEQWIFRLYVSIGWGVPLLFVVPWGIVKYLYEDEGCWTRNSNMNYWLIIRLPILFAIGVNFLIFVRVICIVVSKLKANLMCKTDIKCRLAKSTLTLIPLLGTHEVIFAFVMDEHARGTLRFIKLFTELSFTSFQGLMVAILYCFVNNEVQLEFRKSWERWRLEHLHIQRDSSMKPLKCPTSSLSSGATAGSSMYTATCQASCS
GLP1R inv ag – GLP-1 receptor (human) inverse agonism; hit rate 1.6% among 410,000; Potency, µM (highest dose often 38.3 µM), most hits filed as inhibitors; AID 624417; HEK293 GLP-1R CRE-luciferase, luminescence, 24 h; GLP-1R form is constitutively active; P43220; further: nearly all actives have a fitted effect of over 55% in size
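Readout was luciferase luminescence, measured 12 min after detection reagent at room temperature. Beforehand, GLP-1R reporter HEK293 cells had sat 12 h, then received compounds for 24 hr at 37 deg C.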
Integrin act MD – integrin-mediated muscular dystrophy alleviation activation | alpha7betagal myoblasts, beta-gal FDG fluorescence, 48 h | Potency, µM (top dose mostly 38.3 µM), usual class: activators | hit rate 0.064% among 350,000 | AID 624291; further: nearly all actives have a fitted effect of over 60% in size
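alpha7betagal+/- myoblasts (passage 13, 250/well) treated 48 h at 37C with compounds at 1:260 dilution of DMSO stock. Lysed, then beta-galactosidase activity read as FDG fluorescence (ex 480/em 540) after 30 min, with pre-read for autofluorescence.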
HEK293 tox – cytotoxicity in counter-screen for GLP-1R inverse agonists; HEK293 cAMP-luciferase reporter cells, luminescence, 24 h; Potency, µM (top dose mostly 38.3 µM), hits mostly inhibitors; hit rate 0.13% among 410,000; AID 624418;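 further: loss of luciferase light is scored as toxicity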
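1536-well qHTS counterscreen of the MLSMR; 200 cells/uL, 12 h pre-incubation, 23 nL cpd, 24 h at 37 deg C 5% CO2, luciferase detection reagent, 12 min RT, luminescence. Inhibition = undesired.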
BRCA1 expr act – increases BRCA1 expression; Potency, µM (top dose mostly 46.1 µM), actives largely listed as activators; AID 624202; MCF7-BRCA1-FFLuc reporter, luminescence, 48 h; response scale: scaled: vehicle 0%, 10 µM genistein 100%; hit rate 1.1% among 380,000; further: nearly all actives have a fitted effect of over 80% in size
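Reporter cells (MCF7, BRCA1 promoter-firefly luciferase) received library compounds across a concentration series for 48 h. End-point luminescence was measured and concentration-effect curves derived after normalization.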
Hits are given with their value; i = inactive; ? = inconclusive; nt = no result given; [ ] = remark or other dose. The call rests on the fitted dose curve; in most records, active means well fitted curve in the direction sought with a large enough effect; inconclusive means small, poorly fitted or top-dose-only effect, or another doubt; inactive means no such curve, though single readings can be large; an effect the other way counts as inactive or inconclusive.

SMILES	GLP1R ag	GLP1R inv ag	Integrin act MD	HEK293 tox	BRCA1 expr act
O=C(c1ccco1)N1CCN(Cc2ccccc2Br)CC1	i	i	i	i	16µM
CN1CCN(c2ncc3c(n2)CCN(Cc2cc(Br)cs2)C3)CC1	nt	?	nt	i	nt
NC(=S)NN=C1CCC(C2CCCCC2)CC1 (stereo not given)	i	2.24µM	i	?	i
Nc1ncnc2c1nc(Sc1ccc(Cl)cc1)n2[C@H]1OC2COP(=O)(O)O[C@H]2[C@@H]1O (stereo not given in full)	nt	nt	nt	nt	i
CC(=O)c1ccc(NC(=O)C(C)n2nc(-c3ccccc3)c3cc(Cl)ccc32)cc1 (stereo not given)	i	6.3µM	i	i	i
CCCCNC(=S)NC(=O)c1ccc([N+](=O)[O-])cc1	i	?	i	?	i
O=C(NC1CCCCC1)C(c1cccnc1)N(C(=O)CCl)c1ccccc1Cl (stereo not given)	i	1.6µM	i	i	i
CN(C)c1ccc(/C=C2\C=Cc3ccccc32)cc1	nt	nt	nt	nt	3.5µM
CCn1ncc(Br)c1C(=O)Nc1ccc(C(C)C)cc1	?	8.9µM	i	i	i
CCOc1ccc(OCc2ccc(C(=O)NN=Cc3ccc[nH]3)cc2)cc1	i	?	i	2.24µM	i
OCC1(Cc2cccc(C(F)(F)F)c2)CCN(Cc2cc3ccccc3o2)CC1	i	?	i	?	i
COc1ccccc1NC(=O)c1ccc(S(=O)(=O)N(C)c2ccccc2)cc1	i	?	i	i	i
Cc1cccc(OCC(=O)Nc2ccc(-c3nc4cc(C)ccc4o3)c(O)c2)c1	nt	i	nt	i	nt
CC(C)CCNC(=S)Nc1ccc([N+](=O)[O-])cc1	i	11µM	i	?	i
O=C(CSc1nnc(-c2ccc(OC(F)F)cc2)o1)N1CCOCC1	i	i	i	i	13µM
CCOc1ccc(-c2nnc(SCC(=O)NCc3ccccc3Cl)o2)cc1	nt	i	nt	i	i
O=C(O)/C=C(/CC(=O)O)C(=O)O	i	nt	nt	nt	nt
Cc1ccc(C(=O)Nc2cccc(C(=O)NCc3ccccc3)c2)cc1	i	13µM	i	i	i
Cc1ccccc1C(=O)Nc1cccc(NC(=O)c2ccc(F)cc2)c1	i	10µM	i	i	i
COc1cccc(N2C(=O)CSC23C(=O)N(Cc2ccccc2)c2ccccc23)c1 (stereo not given)	i	i	nt	i	i
CC1(C)c2ccccc2N2CC(=O)N[C@@]21/C=C/C=C/c1ccccc1	i	3.5µM	i	i	i
Cc1ccc(-c2cnc3cccnn23)cc1F	i	i	nt	i	i
Nc1ccc2oc3ccccc3c2c1	i	i	i	i	3.2µM
O=[N+]([O-])c1ccc(/C=N/N=C/c2ccc([N+](=O)[O-])o2)o1	i	?	i	10µM	i
CC(C)NC(=S)N/N=C/C1=CCC2CC1C2(C)C (stereo not given)	i	8.9µM	i	?	i
SMILES	GLP1R ag	GLP1R inv ag	Integrin act MD	HEK293 tox	BRCA1 expr act
Cc1c(C(=O)N2CCC(C(=O)Nc3ccc(F)c(Cl)c3)CC2)sc2nc[nH]c(=O)c12	nt	i	nt	i	nt
COc1c(Cl)cc(Cl)cc1C(=O)Nc1ccc(CN2CCOCC2)cc1	i	i	i	i	i
Cc1cccc(NC(=O)Cn2cc(S(=O)(=O)c3ccc(F)cc3)c(=O)c3cc4c(cc32)OCO4)c1	i	?	nt	i	i
Cc1sc(NC(=O)c2ccco2)c(CN2CCN(c3ccccc3)CC2)c1C	i	i	i	i	i
CCN(CC(=O)Nc1ccccc1C(F)(F)F)C(=O)C1CSC2(C)CCC(=O)N12 (stereo not given)	i	11µM	i	i	i
CCCCOC(=O)Nc1ccc(N2CCOCC2)cc1	i	i	i[7.66 µM]	i	4.5µM
Cc1ccc(-c2nc3ccsc3c(=O)o2)cc1	i	i	i	i	13µM
CCN=C1S/C(=C\c2cn(CC)c3ccccc23)C(=O)N1CC	14µM	?	i	i	i
Cc1ccccc1NC(=S)N/N=C/c1ccc(O)cc1O	i	?	i	?	i
Cc1cccc(NC(=O)C(=O)NCC2CCCO2)c1 (stereo not given)	i	i	i	i	2.2µM
O=S(=O)(c1cccs1)N1CCN(CC(O)COc2cccc(Br)c2)CC1 (stereo not given)	i	8.9µM	i	i	i
CCOC(=O)c1nn(-c2ccc(F)cc2)c(-c2ccccc2)c1C(=O)c1ccccc1	i	?	i	i	i
CC(C)Sc1nnc(-c2c[nH]c3ccccc23)n1C	i	i	i	i	7.1µM
CCOc1ccc(N(CC(=O)Nc2ccc(C)c(C)c2)S(C)(=O)=O)cc1	i	i	i	i	2µM
O=C(C[n+]1ccccc1Cl)c1ccc2c(c1)CCCC2	nt	nt	nt	nt	i
CCOC(=O)c1cc(-c2ccccc2)n(CCC(=O)Nc2ccc(C(F)(F)F)cc2)c1C	nt	7.1µM	nt	?	nt
Fc1cccc(/C=N/NC(=S)Nc2ccccc2Cl)c1	i	?	i	2.8µM	i
Cc1ccc2c(c1)C1CN(C)CCC1N2C(=S)NC(=O)c1ccc(Br)cc1 (stereo not given)	i	11µM	i	?	i
O=C(Cc1coc2cc3c(cc12)CCC3)NCC1(N2CCCCC2)CCCCC1	i	10µM	i	?	i
Cn1cc(S(=O)(=O)c2ccc(Cl)cc2)c(=O)c2cc(F)c(N3CCCC3)cc21	nt	i	nt	i	nt
CCCCOc1ccc(C2(C)CC(=O)NC2=O)cc1 (stereo not given)	i	i	i	i	13µM
O=C(CSc1nc2cc(Cl)ccc2o1)Nc1ccc(N2CCOCC2)cc1	i	i	i	i	12.6µM
COC(=O)c1cn(-c2ccccc2)nc1-c1ccc(OC)cc1	i	i	i	i	i
N#CC(C#N)=C(Nc1ccc(F)cc1)SCc1cccc(Br)c1	i	2µM	i	i	i
CCCc1ccc(-c2cc(C(=O)NCCc3ccc(S(N)(=O)=O)cc3)c3ccccc3n2)cc1	i	i	i[7.66 µM]	i	?
SMILES	GLP1R ag	GLP1R inv ag	Integrin act MD	HEK293 tox	BRCA1 expr act
O=C(CSC(=S)N1CCCCC1)c1ccccc1	i	?	i	i	i
Cc1cc(-c2ccc(S(=O)(=O)Nc3ccc(Cl)cc3)cc2)on1	nt	?	nt	i	nt
Cc1cccc(NC(=O)CSc2nc3ccccc3c3nc(CCc4c(C)n[nH]c4C)nn23)c1	i	?	i[7.66 µM]	5µM	i
CN1c2ccccc2C(O)=C(C(=S)Nc2ccc(F)c(Cl)c2)S1(=O)=O	i	10µM	i	i	i
O=C(NCC(=O)N1CCN(c2ncccn2)CC1)c1ccccc1F	i	i	i	i	7.9µM
Cc1ccc(C)c(OCc2cc(C(=O)N3CCN(c4ccccc4C)CC3C)no2)c1 (stereo not given)	i	2.5µM	i	i	i
Cc1ccc(-c2nc3cnccn3c2Nc2ccc(C(C)C)cc2)o1	nt	nt	nt	nt	i
